Test results from PubChem BioAssay AID1159580 (chemical genetic matrix, 2015).
“And” between values parts separate entries of the source, which are not always exact repeats. Equal values may be shown once. Among all 5,500 compounds or so, about 2,000 (36%) were called active. Not shown: some 18% with an inconclusive outcome. Rule as the data show it: active = normalized growth mostly below about 0.91 (no sharp cut-off); inconclusive = no clear call, values can overlap the other calls; inactive = mostly above about 0.92. The list shows a part of the results.

Assay: chemical genetic growth profiling, strain panel (AID 1159580);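 also: tested at 20 µM; growth read once vehicle control cultures reached saturation at 30 °C; 1 = growth at the plate median or of vehicle wells; lower values mean less growth of the strain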
Conditions: S. cerevisiae deletion strains, growth OD

Measured: normalized growth

O=c1cc(-c2cc(O)c(O)c(O)c2)oc2cc(O)cc(O)c12
active: locus YAL021C, strain ccr4, hits give low values 0.901 | locus YBR023C, strain chs3, hits give low values 0.897 | locus YBR231C, strain swc5, hits give low values 0.909 | locus YDR069C, strain doa4, hits give low values 0.855
inactive: locus YAL013W, strain DEP1, hits give low values 0.997 | locus YAL026C, strain drs2, hits give low values 0.927 | locus YAL030W, strain snc1, hits give low values 1.01 | locus YBL061C, strain skt5, hits give low values 0.942 | locus YBR009C, strain hhf1, hits give low values 0.95 | locus YBR021W, strain FUR4, hits give low values 1.07 | locus YBR171W, strain sec66, hits give low values 1 | locus YBR229C, strain ROT2, hits give low values 0.988 | locus YBR279W, strain paf1, hits give low values 0.935 | locus YCL011C, strain gbp2, hits give low values 0.946 | locus YCL016C, strain dcc1, hits give low values 0.94 | locus YCL029C, strain bik1, hits give low values 0.988 | locus YCL061C, strain MRC1, hits give low values 0.942 | locus YCL069W, strain vba3, hits give low values 0.997 | locus YCR088W, strain abp1, hits give low values 0.995 | locus YDL005C, strain med2, hits give low values 1.02 | locus YDL035C, strain GPR1, hits give low values 0.992 | locus YDL040C, strain nat1, hits give low values 1.04 | locus YDL074C, strain BRE1, hits give low values 0.957 | locus YDL101C, strain DUN1, hits give low values 1.01 | locus YDL134C, strain PPH21, hits give low values 1.05 | locus YDL185W, strain tfp1, hits give low values 0.941 | locus YDL192W, strain arf1, hits give low values 0.971 | locus YDR001C, strain nth1, hits give low values 1.01 | locus YDR101C, strain arx1, hits give low values 1.01 | locus YDR137W, strain rgp1, hits give low values 0.992 | locus YDR159W, strain sac3, hits give low values 1.05 | locus YDR162C, strain NBP2, hits give low values 1.03 | locus YDR195W, strain ref2 1.05 | locus YDR297W, strain sur2, hits give low values 0.971 | locus YDR318W, strain mcm21, hits give low values 0.995 | locus YDR334W, strain swr1, hits give low values 0.978 | locus YDR335W, strain msn5, hits give low values 0.986 | locus YDR388W, hits give low values 0.996 | locus YDR392W, strain spt3, hits give low values 0.893 | locus YDR502C, strain sam2, hits give low values 0.984 | locus YEL003W, strain gim4, hits give low values 0.957 | locus YEL037C, strain rad23, hits give low values 0.979 | locus YEL061C, strain CIN8 (second series), hits give low values 1 | locus YEL061C, strain CIN8, hits give low values 1 | locus YER015W, strain faa2, hits give low values 0.984 | locus YER016W, strain bim1, hits give low values 1 | locus YER110C, hits give low values 0.996 | locus YER111C, strain swi4, hits give low values 0.965 | locus YER155C, strain BEM2 (second series), hits give low values 0.938 | locus YER155C, strain BEM2, hits give low values 1.03 | locus YER167W, strain BCK2, hits give low values 1.01 | locus YFR010W, strain ubp6, hits give low values 0.942 | locus YGL078C, strain dbp3, hits give low values 0.979 | locus YGL086W, strain mad1, hits give low values 1.01 | locus YGL167C, strain pmr1, hits give low values 0.988 | locus YGL173C, strain kem1, hits give low values 0.967 | locus YGL227W, strain vid30, hits give low values 1.01 | locus YGL240W, strain doc1, hits give low values 1.02 | locus YGL248W, strain PDE1, hits give low values 1.01 | locus YGL253W, strain hxk2, hits give low values 0.948 | locus YGR135W, strain pre9, hits give low values 0.96 | locus YGR252W, strain gcn5, hits give low values 1 | locus YHR013C, strain ard1, hits give low values 0.904 | locus YHR027C, strain rpn1, hits give low values 0.978 | locus YHR030C, strain SLT2, hits give low values 0.989 and 1.07 | locus YHR079C, strain IRE1 (second series), hits give low values 1.02 | locus YHR079C, strain IRE1, hits give low values 1.06 | locus YHR094C, strain hxt1, hits give low values 1.02 | locus YHR129C, strain ARP1, hits give low values 0.986 | locus YHR142W, strain chs7, hits give low values 0.911 | locus YHR200W, strain rpn10, hits give low values 0.97 | locus YIL066C, strain RNR3, hits give low values 0.989 | locus YIL073C, strain SPO22, hits give low values 0.964 | locus YIL125W, strain kgd1, hits give low values 0.985 | locus YIR030C, strain dcg1, hits give low values 1 | locus YJL092W, strain hpr5, hits give low values 0.996 | locus YJL095W, strain BCK1 (second series), hits give low values 0.95 | locus YJL095W, strain BCK1, hits give low values 0.973 and 1.01 | locus YJL115W, strain asf1, hits give low values 1.01 | locus YJL129C, strain trk1, hits give low values 0.991 | locus YJL134W, strain LCB3, hits give low values 0.994 | locus YJL154C, strain vps35, hits give low values 1.02 | locus YJL164C, strain tpk1, hits give low values 0.954 | locus YJL166W, strain qcr8, hits give low values 0.957 | locus YJL168C, strain set2, hits give low values 0.998 | locus YJL187C, strain SWE1 (second series), hits give low values 0.974 | locus YJL187C, strain SWE1, hits give low values 0.986 | locus YJR043C, strain POL32, hits give low values 1 | locus YJR066W, strain TOR1, hits give low values 0.981
